This is part of a sample that, as a whole, favours compounds with a hit. Of some 83,000 tested, about 20% had one in any assay.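 Growth was measured after 48 h exposure to one concentration of compound in 96-well plates. Values under 10 count as active.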 Active and inactive are the calls of the source.
Experiments:
Experiment in all cases: NCI-60 one-dose screen, 48 h (100 = growth as untreated, 0 = no growth, -100 = all killed)
Conditions in all cases: 10 µM unless noted
DU-145 prostate = test system: DU-145 prostate
K-562 leukemia = test system: K-562 leukemia
MALME-3M melanoma = test system: MALME-3M melanoma
MDA-MB-231 breast = test system: MDA-MB-231 breast
RXF 393 renal = test system: RXF 393 renal
SF-268 CNS = test system: SF-268 CNS
SF-295 CNS = test system: SF-295 CNS
SF-539 CNS = test system: SF-539 CNS
UACC-257 melanoma = test system: UACC-257 melanoma
M14 melanoma = test system: M14 melanoma
HCT-15 colon = test system: HCT-15 colon
HT29 colon = test system: HT29 colon
SNB-19 CNS = test system: SNB-19 CNS
U251 CNS = test system: U251 CNS
PC-3 prostate = test system: PC-3 prostate
UACC-62 melanoma = test system: UACC-62 melanoma
LOX IMVI melanoma = test system: LOX IMVI melanoma
SK-MEL-28 melanoma = test system: SK-MEL-28 melanoma
SNB-75 CNS = test system: SNB-75 CNS
SK-MEL-5 melanoma = test system: SK-MEL-5 melanoma

Measured: growth

COc1cc(C(=O)N(C(C)C)C2CCCCC2)cc(OC)c1OC
inactive: DU-145 prostate 112% | K-562 leukemia 98.7% | MALME-3M melanoma 99.5% | MDA-MB-231 breast 127% | RXF 393 renal 97.4% | SF-268 CNS 98.1% | SF-295 CNS 109% | SF-539 CNS 101% | UACC-257 melanoma 93.7% | M14 melanoma 132% | HCT-15 colon 103% | HT29 colon 99.2% | SNB-19 CNS 97.9% | U251 CNS 102% | PC-3 prostate 89.8% | UACC-62 melanoma 96.5% | LOX IMVI melanoma 94.6% | SK-MEL-28 melanoma 105%

CC1CCCCN1S(=O)(=O)c1ccc(CN=C=S)cc1 (configuration not stated)
active: K-562 leukemia 9.18% | LOX IMVI melanoma 3.54%
inactive: DU-145 prostate 63.8% | MALME-3M melanoma 87.1% | MDA-MB-231 breast 51.1% | RXF 393 renal 51.9% | SF-268 CNS 91.1% | SF-295 CNS 99.6% | SF-539 CNS 78.3% | UACC-257 melanoma 79.9% | M14 melanoma 42% | HCT-15 colon 19.2% | HT29 colon 50.5% | SNB-19 CNS 77.9% | U251 CNS 68.8% | PC-3 prostate 74.4% | UACC-62 melanoma 84.5% | SK-MEL-28 melanoma 88.5%

C=CC(=O)N1CC2(CC(n3nc(-c4ccc(Oc5ccccc5)cc4)c4c(N)ncnc43)C2)C1
active: MDA-MB-231 breast 3.31% | RXF 393 renal -19.4% | UACC-257 melanoma 5.54% | SNB-75 CNS -13.6% | UACC-62 melanoma 7.95% | LOX IMVI melanoma -17.8%
inactive: DU-145 prostate 11% | K-562 leukemia 17.7% | MALME-3M melanoma 12.7% | SF-268 CNS 10.9% | SF-295 CNS 70.4% | SF-539 CNS 10.1% | M14 melanoma 14.8% | HCT-15 colon 29.2% | SNB-19 CNS 36.6% | U251 CNS 21% | PC-3 prostate 51.3% | SK-MEL-28 melanoma 29%

CCOC(=O)C1=C(C)N2C(=NC3=C(CCCC/C3=C\c3ccccc3)C2c2ccccc2)S1 (configuration not stated)
inactive: DU-145 prostate 105% | K-562 leukemia 99.2% | MALME-3M melanoma 86.7% | MDA-MB-231 breast 107% | RXF 393 renal 88.3% | SF-268 CNS 99.2% | SF-295 CNS 74% | SF-539 CNS 99.3% | M14 melanoma 95.9% | HCT-15 colon 96.9% | HT29 colon 84.4% | SNB-75 CNS 96.9% | U251 CNS 98.3% | PC-3 prostate 87.6% | UACC-62 melanoma 85.5% | LOX IMVI melanoma 100% | SK-MEL-28 melanoma 98%

O=c1nc(NO)[nH]c(=O)n1Cc1ccccc1
inactive: DU-145 prostate 115% | K-562 leukemia 108% | MALME-3M melanoma 100% | MDA-MB-231 breast 123% | RXF 393 renal 94.8% | SF-268 CNS 106% | SF-295 CNS 93.7% | SF-539 CNS 98.7% | M14 melanoma 106% | HCT-15 colon 101% | HT29 colon 103% | SNB-75 CNS 92.8% | U251 CNS 99.7% | PC-3 prostate 98.1% | UACC-62 melanoma 105% | LOX IMVI melanoma 103% | SK-MEL-28 melanoma 107%

COc1cc2nc(SCc3cc(OC)c(OC)c(OC)c3)n(-c3ccccc3OC)c(=O)c2cc1OC
inactive: DU-145 prostate 81.8% | K-562 leukemia 27.3% | MALME-3M melanoma 63% | MDA-MB-231 breast 77.5% | RXF 393 renal 78.1% | SF-268 CNS 69.9% | SF-295 CNS 73.8% | SF-539 CNS 89.9% | M14 melanoma 77.1% | HCT-15 colon 75.4% | HT29 colon 66.6% | SNB-75 CNS 62.8% | U251 CNS 86.8% | PC-3 prostate 61.1% | UACC-62 melanoma 72.5% | LOX IMVI melanoma 77.3% | SK-MEL-28 melanoma 78.9%

COc1ccc(S(=O)(=O)c2ccc(C(N)=O)cc2)cc1NC(=O)c1[nH]c(C)c2c1CCCCC2=O
active: SNB-75 CNS -13.8%
inactive: DU-145 prostate 82.9% | K-562 leukemia 46.5% | MALME-3M melanoma 70.2% | MDA-MB-231 breast 28.9% | RXF 393 renal 68.6% | SF-268 CNS 74.2% | SF-295 CNS 49.9% | SF-539 CNS 48.7% | UACC-257 melanoma 63.2% | HCT-15 colon 99.6% | HT29 colon 32.6% | SNB-19 CNS 60.2% | U251 CNS 38.6% | PC-3 prostate 68% | SK-MEL-5 melanoma 48.5% | LOX IMVI melanoma 32% | SK-MEL-28 melanoma 67.5%

COc1cccc2c(=O)c3c(sc12)c(NCCN(C)C)nc1ccccc13
active: DU-145 prostate 3.35% | K-562 leukemia -60.5% | RXF 393 renal 3.02% | HT29 colon 3.18% | SNB-75 CNS -5.46% | U251 CNS -28.1% | LOX IMVI melanoma -2.57%
inactive: MALME-3M melanoma 36.7% | MDA-MB-231 breast 12.3% | SF-268 CNS 20.7% | SF-295 CNS 36% | SF-539 CNS 22.5% | UACC-257 melanoma 29.3% | HCT-15 colon 16.5% | SNB-19 CNS 36.6% | PC-3 prostate 23% | SK-MEL-5 melanoma 32.9% | SK-MEL-28 melanoma 43.9%

O=c1[nH]c(-c2ccncc2)nc2sc3c(c12)CCCCCC3
active: RXF 393 renal -1.71%
inactive: DU-145 prostate 77.5% | K-562 leukemia 88.1% | MALME-3M melanoma 64% | MDA-MB-231 breast 62.1% | SF-268 CNS 83.5% | SF-295 CNS 53.2% | SF-539 CNS 82.6% | M14 melanoma 85.3% | HCT-15 colon 76.1% | HT29 colon 99% | SNB-75 CNS 33.8% | U251 CNS 71.7% | PC-3 prostate 90.1% | UACC-62 melanoma 88% | LOX IMVI melanoma 83.2%

COc1ccc(/C=C/C(=O)N2CCC(O)CC2)cc1OC1CCCC1
inactive: DU-145 prostate 110% | K-562 leukemia 102% | MALME-3M melanoma 109% | MDA-MB-231 breast 103% | RXF 393 renal 118% | SF-268 CNS 101% | SF-295 CNS 101% | SF-539 CNS 95.8% | UACC-257 melanoma 101% | M14 melanoma 107% | HCT-15 colon 102% | SNB-19 CNS 95.7% | U251 CNS 93% | PC-3 prostate 96.5% | UACC-62 melanoma 97.9% | LOX IMVI melanoma 95.3%

CC(C)(C)[Si](C)(C)OC1[C@@H](CNC(=O)NC(=O)CCl)O[C@@H](n2cnc3c(N)ncnc32)[C@H]1O[Si](C)(C)C(C)(C)C (some centres not stated)
inactive: DU-145 prostate 23% | SF-539 CNS 15% | M14 melanoma 23.3% | SNB-75 CNS 50% | SK-MEL-5 melanoma 90.6%
active: K-562 leukemia -33.9% | MALME-3M melanoma -67.3% | MDA-MB-231 breast -76.8% | RXF 393 renal -13.3% | SF-268 CNS -76.6% | SF-295 CNS -57.4% | HCT-15 colon -72.8% | HT29 colon -74.7% | U251 CNS -81% | PC-3 prostate -83% | LOX IMVI melanoma -91.3% | SK-MEL-28 melanoma -14.4%

O=C(O)c1ccccc1Oc1cc(-c2ccco2)nc(OCCBr)n1
inactive: DU-145 prostate 104% | K-562 leukemia 100% | MALME-3M melanoma 99.1% | MDA-MB-231 breast 105% | RXF 393 renal 135% | SF-268 CNS 98.7% | SF-295 CNS 95.1% | SF-539 CNS 105% | UACC-257 melanoma 97.8% | M14 melanoma 104% | HCT-15 colon 104% | SNB-75 CNS 99.7% | SNB-19 CNS 98.6% | U251 CNS 98.3% | SK-MEL-5 melanoma 110% | UACC-62 melanoma 94.9% | LOX IMVI melanoma 107% | SK-MEL-28 melanoma 119%

Cc1ccc(S(=O)(=O)c2ccc3[nH]c(=O)[nH]c(=O)c3c2)cc1
inactive: DU-145 prostate 107% | K-562 leukemia 87.2% | MALME-3M melanoma 119% | MDA-MB-231 breast 101% | RXF 393 renal 114% | SF-268 CNS 104% | SF-295 CNS 116% | SF-539 CNS 101% | UACC-257 melanoma 91.5% | M14 melanoma 101% | HCT-15 colon 103% | SNB-19 CNS 94.3% | U251 CNS 95.1% | PC-3 prostate 86.2% | SK-MEL-5 melanoma 103% | UACC-62 melanoma 92.9% | LOX IMVI melanoma 101% | SK-MEL-28 melanoma 114%

O=C(c1ccc2ncc(-c3nc(NC4CC4)ncc3F)n2c1)N1CCOCC1
active: RXF 393 renal -48.7% | SF-268 CNS 1.39% | SF-539 CNS -0.925% | SNB-75 CNS -21.6% | SK-MEL-5 melanoma -51.8% | LOX IMVI melanoma -0.283%
inactive: DU-145 prostate 11.3% | K-562 leukemia 73.6% | MALME-3M melanoma 71.2% | MDA-MB-231 breast 49.8% | SF-295 CNS 19.6% | UACC-257 melanoma 46.1% | HCT-15 colon 23.8% | HT29 colon 26.4% | SNB-19 CNS 45.8% | U251 CNS 28.6% | PC-3 prostate 52.6% | UACC-62 melanoma 16.9% | SK-MEL-28 melanoma 45.4%

COC(=O)C1C2CC3c4[nH]c5cc(OC)ccc5c4CCN3CC2CC(OC2CCCCO2)C1OC (configuration not stated)
inactive: DU-145 prostate 111% | K-562 leukemia 95.2% | MALME-3M melanoma 104% | MDA-MB-231 breast 96.8% | RXF 393 renal 104% | SF-268 CNS 101% | SF-295 CNS 102% | SF-539 CNS 97.6% | UACC-257 melanoma 98.6% | M14 melanoma 103% | HCT-15 colon 99.8% | U251 CNS 97% | PC-3 prostate 87.1% | UACC-62 melanoma 99.3% | LOX IMVI melanoma 95.4% | SK-MEL-28 melanoma 101%

Cc1c(C(=O)Nc2nc(-c3ccccc3)cs2)nnn1-c1ccccc1Br
active: SK-MEL-5 melanoma -68.6% [50 µM]
inactive: DU-145 prostate 51.8% [50 µM] | K-562 leukemia 20.3% [50 µM] | MALME-3M melanoma 17.5% [50 µM] | MDA-MB-231 breast 44% [50 µM] | RXF 393 renal 76.4% [50 µM] | SF-268 CNS 61.5% [50 µM] | SF-295 CNS 31.2% [50 µM] | SF-539 CNS 63.8% [50 µM] | UACC-257 melanoma 13.2% [50 µM] | M14 melanoma 43.1% [50 µM] | HCT-15 colon 29.5% [50 µM] | SNB-75 CNS 67.8% [50 µM] | SNB-19 CNS 61.1% [50 µM] | U251 CNS 50.8% [50 µM] | UACC-62 melanoma 39.4% [50 µM] | LOX IMVI melanoma 12% [50 µM] | SK-MEL-28 melanoma 44.5% [50 µM]

O=C(Nc1ccc(F)cc1)c1ccc(C(=O)Nc2ccc(F)cc2)cc1
inactive: DU-145 prostate 112% | K-562 leukemia 98.7% | MALME-3M melanoma 101% | MDA-MB-231 breast 102% | RXF 393 renal 105% | SF-268 CNS 107% | SF-295 CNS 91.1% | SF-539 CNS 89.9% | UACC-257 melanoma 101% | M14 melanoma 105% | HCT-15 colon 89.1% | SNB-75 CNS 84.1% | SNB-19 CNS 106% | PC-3 prostate 99.6% | SK-MEL-5 melanoma 99.9% | UACC-62 melanoma 107% | LOX IMVI melanoma 103% | SK-MEL-28 melanoma 98.6%
